Data from PubChem BioAssay (NCATS).
Results filed as inconclusive are left out. Entries that show only a call come without a potency. Calls of active or inactive are those of the source. Calls follow the shape of the dose curve; as a rule, active = well fitted cell-killing curve with a large enough effect; inconclusive = small, poorly fitted or top-dose-only effect, or effect the other way; inactive = flat fitted curve, though single readings scatter.

Each molecule was assayed on SKOV3 (assay: Primary qHTS to identify gynecologic anti-cancer compounds using libraries of approved drugs and bioactive compounds (AID 1345084; also: nearly all actives have a fitted effect of over 55% in size)). Conditions: Gynecologic cancer cell panel viability, ATPlite luminescence, 48 h; series mostly up to 57.5 µM.
Method in brief: (§1)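 Measured: luminescence after ATPlite addition (15 min, RT). Exposure: 48 h, 37 C, 5% CO2.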
Potency is read from the fitted curve at half-maximal effect.

Compound | Potency
CC1CC(=O)NN=C1c1ccc(NCC(C)(C)NCC(O)COc2cc(Cl)ccc2C#N)cc1 (stereo unspecified) | inactive
O=S(=O)(O)c1ccc2nc(-c3ccccc3)[nH]c2c1 | inactive
C[C@H](CN1CCCC1)C(=O)c1ccc(C(F)(F)F)cc1 | inactive
COC(=O)c1cc(Cl)ccc1NS(=O)(=O)C(F)(F)F | inactive
CC(C(O)c1ccccc1)N(C)CCOC(c1ccccc1)c1ccccc1 (stereo unspecified) | 20 µM (active)
CCCCCCCCCCCCCCCCCCNC(=O)OC1CCN(C(=O)OC[C@H](COC(=O)N(Cc2cccc[n+]2CC)C(=O)c2ccccc2OC)OC)CC1 | 20 µM (active)
Nc1ccc2c(c1)CN1C(=O)c3ccccc3C1=N2 | 7.94 µM (active)
CC(C)(C)c1ccc(O)c(O)c1 | 31.6 µM (active)
O=C(Nc1ccc(S(=O)(=O)N2CCOCC2)cc1)c1cc(Cl)ccc1NS(=O)(=O)c1ccc(Cl)s1 | inactive
OC1(c2ccc(Cl)c(C(F)(F)F)c2)CCN(CCCC(c2ccc(F)cc2)c2ccc(F)cc2)CC1 | 25.1 µM (active)

These molecules were tested on Tov-21-G in the same assay as above. Conditions: Gynecologic cancer cell panel viability, ATPlite luminescence, 48 h; series mostly up to 57.5 µM.
Method in brief: as §1

Compound | Potency
O=C(Nc1ccc(Cl)cc1)Nc1ccc(Cl)c(Cl)c1 | inactive
Cc1cc(OCCOCC[N+](C)(C)Cc2ccccc2)ccc1C(C)(C)CC(C)(C)C | inactive
CC[C@@]1(O)C(=O)OCc2c1cc1n(c2=O)Cc2c-1nc1ccccc1c2/C=N/OC(C)(C)C | 1.41 µM (active)
O=C(O)CNC(=O)CNC(=O)CNC(=O)CSC(=O)c1ccccc1 | inactive
Nc1c2ccccc2nc2ccccc12 | 14.1 µM (active)
CN1CCC(Nc2ncc3ncnc(Nc4ccc(F)c(Cl)c4)c3n2)CC1 | inactive
COc1c(C)c2c(c(O)c1C/C=C(\C)CCC(=O)OCCN1CCOCC1)C(=O)OC2 | 2 µM (active)
CC1CC(=O)NN=C1c1ccc(NCC(C)(C)NCC(O)COc2cc(Cl)ccc2C#N)cc1 (stereo unspecified) | inactive
O=S(=O)(O)c1ccc2nc(-c3ccccc3)[nH]c2c1 | inactive
C[C@H](CN1CCCC1)C(=O)c1ccc(C(F)(F)F)cc1 | inactive
CC(C(O)c1ccccc1)N(C)CCOC(c1ccccc1)c1ccccc1 (stereo unspecified) | inactive
CC(NCCC(c1ccccc1)c1ccccc1)c1ccccc1 (stereo unspecified) | inactive
CCCCCCCCCCCCCC[N+](C)(C)C | 5.62 µM (active)
CCCCCCCCCCCCCCCCCCNC(=O)OC1CCN(C(=O)OC[C@H](COC(=O)N(Cc2cccc[n+]2CC)C(=O)c2ccccc2OC)OC)CC1 | 25.1 µM (active)
CC(=O)Oc1ccc(C2(c3ccc(OC(C)=O)cc3)Oc3ccccc3NC2=O)cc1 | 22.4 µM (active)
Nc1ccc2c(c1)CN1C(=O)c3ccccc3C1=N2 | 10 µM (active)
CCOC(=O)C1=C(C)NC(C)=C(C(=O)OCC)C1c1ccccc1/C=C/C(=O)OC(C)(C)C | inactive
O=C(Nc1ccc(S(=O)(=O)N2CCOCC2)cc1)c1cc(Cl)ccc1NS(=O)(=O)c1ccc(Cl)s1 | inactive
OC1(c2ccc(Cl)c(C(F)(F)F)c2)CCN(CCCC(c2ccc(F)cc2)c2ccc(F)cc2)CC1 | inactive
CO[C@@H]1[C@@H](OC)[C@H](C)[C@@](O)(CC(=O)O)O[C@H]1[C@H](C)[C@H]1O[C@@]2(CC[C@@](C)([C@H]3CC[C@@](C)([C@@H]4O[C@@H]([C@H]5O[C@](C)(O)[C@H](C)C[C@@H]5C)C[C@@H]4OC4C[C@H](OC)[C@@H](OC)[C@H](C)O4)O3)O2)C[C@H](O)[C@H]1C (stereo partly specified) | 11.2 µM (active)
CCCCCC(=O)O[C@]1(C(C)=O)CC[C@H]2[C@@H]3CCC4=CC(=O)CC[C@]4(C)[C@H]3CC[C@@]21C | inactive
